# hgDAF-12 ag: H. glycines DAF-12 receptor agonists, primary screen, cell-based, luminescence, HEK293, GAL4 fusion, UAS-luciferase; Nuclear hormone receptor DAF-12 (Heterodera glycines), GAL4 fusion; HEK293 GAL4-hgDAF12 UAS-luciferase reporter, agonist luminescence; normalized to butyrate control; activation, % at 6.8 µM; 1.8% of 370,000 active;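 active = activation above a cutoff set at the mean of all screened compounds plus 3 SD, cut at about 10% in these data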;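 note: 0% = DMSO wells and 100% = sodium butyrate wells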
# AHR activator: AHR activators, primary screen, cell-based, luminescence, luciferase reporter, human; Aryl hydrocarbon receptor (Homo sapiens), P35869; AHR-responsive luciferase reporter cells; activation, % at 5 µM; 2.5% of 320,000 active; in the data active = activation above about 47%;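 note: 0% = vehicle wells and 100% = reference agonist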
# ssDAF12 agonist: S. stercoralis DAF-12 nuclear receptor activators, primary screen, cell-based, luminescence, HEK293, GRIP1 co-expression, lit1-tk-luc; Nuclear hormone receptor DAF-12 (Strongyloides stercoralis); HEK293 ssDAF-12/GRIP1 lit1-tk-luc reporter; % of 3 µM dafachronic acid response; activation, % at 6.8 µM; 1% of 370,000 active; AID 652126, 2013;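 active = activation above the mean over all tested compounds plus 3 SD, cut at about 0.9% in these data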;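 note: 0% = DMSO-only wells and 100% = 3 µM delta7-dafachronic acid wells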
# DAX1 inh-1: DAX1 (NR0B1) inhibitors, primary screen, cell-based, HEK293, Gal4-DAX1, luciferase luminescence. Nuclear receptor subfamily 0 group B member 1 (Homo sapiens), P51843. 0.99% of 340,000 active. inhibition, % at 6.75 µM. HEK293 Gal4-DAX1 luciferase reporter;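 active = inhibition above the mean over all tested compounds plus 3 SD, cut at about 4.2% in these data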;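 note: 0% = DAX1-transfected cells with DMSO and 100% = empty-vector control cells with DMSO; inhibition shows as a rise in luminescence from relieved DAX1 repression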
# hcDAF-12 act: H. contortus DAF-12 nuclear receptor activators, primary screen, cell-based, luminescence, HEK293, lit1-tk-luc reporter | HEK293 hcDAF-12 lit1-tk-luc reporter; 0% DMSO, 100% Δ7-dafachronic acid | activation, % at 6.8 µM | 1.4% of 370,000 active | AID 652067, 2013;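 active = activation above the mean of all tested compounds plus 3 SD, cut at about 5.5% in these data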;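 note: 100% = response to 3 µM Δ7-dafachronic acid high control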
# DAX1 inh-2: DAX1 (NR0B1) inhibitors on StAR promoter, primary screen, cell-based, luminescence, SF-1 (NR5A1), full-length DAX-1. 1.1% of 370,000 active. inhibition, % at 6.8 µM. AID 652010, 2013. HEK293T StAR-luciferase reporter, SF-1/DAX-1 repression relief;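 active = inhibition above the mean over all tested compounds plus 3 SD, cut at about 3.6% in these data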;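 note: 0% = DAX-1 cells with DMSO and 100% = cells lacking DAX-1 with DMSO; higher inhibition means more luminescence from relief of DAX-1 repression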
# An asterisk follows results filed as active; . = no result given. In the library only some 5.7% were active in any assay of this set; here they are far more common.
SMILES,hgDAF-12 ag,AHR activator,ssDAF12 agonist,DAX1 inh-1,hcDAF-12 act,DAX1 inh-2
COC(=O)[C@]12C[C@H](CC(=O)NCCCN3CCCC3=O)C(=O)N(Cc3ccco3)C1=C[C@H](COCc1ccccc1)O[C@@H]2C,3,.,-1,.,-3,-1
COc1cccc(N(C)C(=O)[C@@H](C2CC2)[C@@H](O)c2ccc(Cl)cc2)c1,0,.,-1,.,1,-1
c1ccc(COc2cccc(-c3cc4nc(NCCc5ccncc5)ccn4n3)c2)cc1,-3,.,-2,.,-2,-3
Cc1cc(=O)[nH]c2c1c(C)nn2-c1ccccc1,1,62*,0,2,0,0
O=C(O)c1ccccc1N/N=C\c1ccnc2ccccc12,12*,65*,1,0,6.4*,4
CC(=O)N=c1sc2cc(C)ccc2n1C,-4,-2,-2,-2,-2,-1
O=C(NC1CCCCCCC1)c1ccc(F)cc1,11*,2,0,2,4,2
Cc1ccc(S(=O)(=O)NC(=O)c2cc(C)n(CC(c3ccccc3)N(C)C)c2C)cc1 (configuration not stated),0,1,-1,5.5*,0,-1
OC1(c2cccc(C(F)(F)F)c2)CCN(c2ncnc3c2[nH]c2ccccc23)CC1,-7,54*,-1,-2,-2,-3
Cc1cccc(C(=O)Nc2c(-c3ccccc3)nc3ncccn23)c1,3,.,0,.,-2,-2
Cc1c(C(=O)N2CCCCC2)oc2ccccc12,4,5,-1,1,-1,1
Cc1ccc(/C(N)=N/OC(=O)c2ccc(F)cc2)cc1,8,4,-1,2,4,1
O=C(CNC(=O)c1ccc(Br)cc1)c1ccccc1,13*,4,0,1,4,3
CCCn1c(=O)c(C(=O)Nc2ccccc2)c(O)c2ccccc21,4,16,0,0,5,1
COc1ccc(C(CC(=O)c2ccc3c(c2)OCO3)C(=O)O)cc1OC (configuration not stated),1,.,4.0*,2,0,-1
O=C(Nc1cccc(S(=O)(=O)NC2=NCCC2)c1)c1c(F)cccc1Cl,-1,-3,-1,0,0,0
COc1ccc(C(=O)NNC(=O)CSc2ccccc2)cc1,-2,6,-2,4.5*,0,1
COc1cc(NC(=O)CSc2nnnn2Cc2ccc3c(c2)OCO3)cc(OC)c1,-2,71*,-1,1,2,-1
O=C(Nc1ccc2c(c1)OCO2)c1cc(C2CCCN(C(=O)CCc3ccccc3)C2)on1 (configuration not stated),3,.,-2,.,0,2
C(=N\Nc1nc(-c2ccccc2)cs1)/c1cccs1,3,60*,0,2,5.8*,1
Cc1ccnc(NS(=O)(=O)c2ccc(NC(=O)C(C)(C)C)cc2)n1,-3,2,-1,2,0,-1
CCOC(=O)c1[nH]c2cc3c(cc2c1NC(=O)CN1CCC(C)CC1)OCO3,1,45,-1,-1,-2,-1
CC(=O)Cn1nnc2sc(-c3ccccc3)cc2c1=O,13*,16,0,4,5,3
CC[C@]1(c2ccc(C)cc2)C(=O)N(C(=O)OC(C)C)N1C(=O)OC(C)C,-1,.,-1,.,-1,-3
O=C(CCNc1ccccc1)c1ccc2c(c1)OCO2,11*,7,1,4.8*,4,3
SMILES,hgDAF-12 ag,AHR activator,ssDAF12 agonist,DAX1 inh-1,hcDAF-12 act,DAX1 inh-2
CC(=O)c1cc(C(=O)Nc2ccc3ccccc3c2)c(C)o1,1,20,0,2,3,0
O=C(CNC(=O)c1ccccc1)OCc1nnc(-c2ccccc2)o1,1,0,-1,0,1,2
COc1cc2ccccc2cc1C(=O)Nc1cccnc1,9,77*,1,1,3,1
Cc1nn(-c2ccccc2)c(=O)c2ccccc12,4,61*,-2,0,1,1
O=c1nc(Nc2ccccc2)oc2ccccc12,8,9,0,5.8*,4,1
CCOC(=O)c1[nH]c2ccccc2c1NC(=O)CN(C)C,-1,13,-2,0,2,0
CCOC(=O)c1cnn(-c2cc(C)c3ccccc3n2)c1N,2,53*,0,2,5,0
Cc1ccc(S(=O)(=O)N/N=C/c2ccc(OS(=O)(=O)c3ccc(C)c([N+](=O)[O-])c3)cc2)cc1,0,1,-1,-1,-1,-1
O=C(Nc1ccc2c(c1)CCC2)c1cc(=O)[nH]c2ccccc12,2,23,-1,1,1,0
COc1ccccc1C(CNc1ncccc1[N+](=O)[O-])N(C)C (configuration not stated),0,1,-1,-1,1,0
CCCC1CCC2(CCCN2CCOC(=O)Nc2ccccc2)CC1 (configuration not stated),0,.,-1,.,1,.
C(=N\Nc1nc(Nc2ccccc2)nc(Nc2ccccc2)n1)/c1cccnc1,1,142*,-1,-1,2,-1
CC1(C)CC(=O)C2=C(C1)NC1=C(C(=O)c3ccccc31)C2c1ccc(Cl)cc1 (configuration not stated),-1,8,0,-1,6.4*,0
CCC(=O)Nc1nc2ccc3nc(C)sc3c2s1,11*,2,0,1,2,3
O=C1CCCc2oc3c(cc(NS(=O)(=O)c4ccc5c6c(cccc46)C(=O)N5)c4ccccc43)c21,-3,54*,-1,-2,-2,-1
O=[N+]([O-])c1ccc(Cc2ccccn2)cc1,7,0,-1,1,1,-2
COc1ccc(/C=C2/C(=O)N(c3nc4ccccc4s3)N=C2CSc2ccc(Cl)cc2)cc1,4,8,1,0,5.6*,1
Cc1cc2nc(-c3cccnc3SCC(=O)NC3CC3)[nH]c2cc1C,6,55*,0,.,4,2
